The supplement of paper PMC11219838
A number with no mark means an inactive call.

How the values were obtained:
Settings in all cases: 60 µM; 5 days; temperature: 20 °C
[1] = system: Meloidogyne hapla J2; experiment: proportion of mobile M. hapla J2 relative to DMSO control (fraction of DMSO control); higher = more viable, less nematicidal, active = 0.7 or less
Procedure, shortened: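 Two biological replicates were run and averaged, each on 96-well plates in which about 25 M. hapla J2 sat in distilled water per well. Compound was pinned in to give 60 µM final and 0.6% v/v DMSO, and the sealed plates were shaken at 200 rpm and 20 °C for 5 days before 2 µL 1 M NaOH was added. Mobility was scored microscopically and divided by the mean from the plate's DMSO-only wells, of which there were eight.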

[2] = system: Ditylenchus dipsaci; experiment: proportion of mobile D. dipsaci (mixed stage) relative to DMSO control (fraction of DMSO control); higher = more viable, less nematicidal, active = 0.86 or less; extreme values may be limits of the assay
Procedure, shortened: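 The worms, D. dipsaci raised on pea plants in Gamborg B-5 agar, were recovered through a filter funnel into water. Each well of a 96-well plate then held about 20 of them in distilled water plus pinned compound at 60 µM final (0.6% v/v DMSO), and the sealed plates were shaken at 200 rpm at 20 °C for 5 days. Following addition of 2 µL 1 M NaOH, mobile worms were counted by microscopy, and mobility was expressed against DMSO controls as the average of two biological replicates.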

[3] = system: Caenorhabditis elegans dauer (daf-2(e1370)); experiment: proportion of mobile C. elegans dauer larvae relative to DMSO control (fraction of DMSO control); higher = more viable, less nematicidal, active = 0.63 or less; extreme values may be limits of the assay
Procedure, shortened: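 Synchronized C. elegans larvae were kept for 48 h at 25 °C on MYOB plates seeded with E. coli OP50 to induce dauer formation, and roughly 20 dauers were transferred into each well of a 96-well plate containing liquid NGM. Compound was pinned in to a final concentration of 60 µM with 0.6% v/v DMSO, and the sealed plates were shaken at 200 rpm for 5 days at 20 °C. The fraction of mobile worms was scored under a dissection microscope against DMSO-only wells and averaged across two biological replicates.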

SMILES	proportion of mobile M. hapla J2 [1]	proportion of mobile D. dipsaci [2]	proportion of mobile C. elegans dauer larvae [3]
FC(F)(F)c1cccc(-c2noc(-c3ccccc3Cl)n2)c1	1.04	1	
Cc1ccccc1-c1noc(CSc2nc3ccccc3[nH]2)n1	0.918	1	
COc1ccccc1NC(=O)c1ccccc1-c1nc(-c2ccccc2F)no1	1.02	1	
Cc1ccccc1OCc1nc(-c2ccccc2)no1	0.821	1	
Clc1ccc(CSc2nnc(-c3ccccc3Cl)o2)cc1	0.888	1	
Cc1ccc(-c2nc(-c3ccc(Br)cc3)no2)cc1	0.916	1	
COc1ccc(-c2nnc(SCc3csc(N)n3)o2)cc1	0.941	1	
CCOc1ccc(NC(=O)CSc2nnc(-c3ccncc3)o2)cc1	0.897	1	
Fc1ccc(OCc2nc(-c3ccccc3)no2)cc1	1.02	1	
COc1ccc(-c2noc(-c3ccccc3Br)n2)cc1	0.765	1	1
CCc1nnc(NC(=O)CSc2nnc(-c3ccc(Cl)cc3Cl)o2)s1	0.875	1	
Cc1cccc(-c2noc(-c3ccc(Br)cc3)n2)c1	1.04	1	
COc1ccc(Cl)cc1NC(=O)CSc1nnc(-c2ccc(C)cc2)o1	0.982	1	
Cc1cc(NC(=O)CSc2nnc(-c3ccc(Cl)cc3Cl)o2)no1	0.833	1	
FC(F)(F)c1ccc(-c2noc(-c3ccccc3Cl)n2)cc1	1.04	1	1
Clc1ccc(SCc2nc(-c3ccccc3)no2)cc1	0.783	1	0.59 (active)
Cc1cccc(OCc2nc(-c3ccccc3Cl)no2)c1	1.08	1	
COc1ccc(-c2nnc(SCC(=O)Nc3c(F)cc(F)cc3Br)o2)cc1	1.03	1	
Cc1ccc(-c2nc(-c3cccnc3)no2)cc1Cl	1.02	1	
CC1CC(C)CN(C(=O)CSc2nnc(-c3cccc(Cl)c3)o2)C1 (configuration not stated)	1.04	1	1
COc1ccccc1OCc1nc(-c2cccc(Br)c2)no1	0.499 (active)	1	

SMILES	proportion of mobile M. hapla J2 [1]	proportion of mobile D. dipsaci [2]	proportion of mobile C. elegans dauer larvae [3]
Clc1ccc(-c2nc(C3CCCCC3)no2)cc1	1.04	1	
COc1ccc(-c2nnc(SCC(=O)Nc3ccc(Br)c(C)c3)o2)cc1	0.999	1	
CC(C)Oc1ccc(-c2nc(-c3ccccn3)no2)cc1	0.943	1	
Cc1cc(OCc2nc(-c3ccncc3)no2)cc(C)c1Br	1.03	1	
O=C(NC1CCCCC1)c1ccccc1-c1nc(-c2ccc(F)cc2)no1	0.863	1	
O=C(CSc1nnc(-c2ccccc2)o1)Nc1cccc(Cl)c1	1	1	
Cc1cc(OCc2nc(-c3ccncc3)no2)ccc1Br	1.05	1	
COc1ccc(-c2noc(COc3ccc(Cl)cc3C)n2)cc1	0.94	1	
Cc1ccc(-c2nnc(SCC(=O)Nc3ccc(Br)c(C)c3C)o2)cc1	1.03	1	
O=C(CSc1nnc(-c2ccc(Cl)cc2)o1)NCc1ccccc1	0.901	1	
Fc1ccccc1-c1nc(-c2ccccc2)no1	0.991	1	
Clc1cccc(OCc2nc(-c3ccncc3)no2)c1	0.85	1	
CCOc1ccccc1NC(=O)CSc1nnc(-c2ccccc2)o1	0.977	1	
CCOc1cc(-c2nc(-c3ccc(C)nc3OC)no2)cc(OCC)c1OCC	0.628 (active)	1	
Fc1cccc(Cl)c1CSc1nnc(-c2ccccc2)o1	1	1	
COc1ccc(OC(C)c2nc(-c3cccnc3)no2)cc1 (configuration not stated)	0.966	1	
c1ccc(-c2noc(-c3cccs3)n2)cc1 [tioxazafen]	0.937	1	
Cc1cccc(-c2nc(-c3ccc4c(c3)OCO4)no2)c1	1.01	1	
Fc1ccc(-c2nc(-c3cccc(C(F)(F)F)c3)no2)cc1	0.939	1	
COc1ccccc1-c1nc(-c2cccc(Br)c2)no1	1.04	1	
COc1ccc(-c2noc(-c3ccccc3C(=O)Nc3cccc(C)c3C)n2)cc1	0.912	1	

SMILES	proportion of mobile M. hapla J2 [1]	proportion of mobile D. dipsaci [2]	proportion of mobile C. elegans dauer larvae [3]
CCSc1nnc(-c2ccc(Cl)cc2)o1	0 (active)	0 (active)	
Brc1ccc(-c2nnc(SCc3ccccc3)o2)cc1	1.04	1	
COc1cccc(-c2noc(-c3ccccc3C)n2)c1	1.06	1	
CCN(CC)C(=O)CSc1nnc(-c2ccc(Br)cc2)o1	1.04	1	
Cc1cc(Cl)ccc1NC(=O)CSc1nnc(-c2ccncc2)o1	0.974	1	
CCCc1ccc(-c2nc(-c3cccnc3)no2)cc1	1.08	0.562 (active)	
COc1ccc(-c2noc(COc3ccc4c(c3)CCCC4)n2)cc1	0.959	1	
Cc1ccc(C(=O)CSc2nnc(-c3ccco3)o2)o1	0.906	1	
COc1ccc(-c2noc(C3CCCCC3)n2)cc1	0.927	1	
CC(C)Oc1ccc(-c2nc(-c3ccccc3)no2)cc1	0.993	1	
O=C(c1ccccc1-c1nc(-c2ccccc2)no1)N1CCCCC1	1.06	1	
O=C(CSc1nnc(-c2cccc(Br)c2)o1)c1ccccc1	1.02	0.714 (active)	
Cc1cc(C)cc(OCc2nc(-c3ccccc3Cl)no2)c1	0.978	1	
COc1nc(C)ccc1-c1noc(-c2ccc(C(C)(C)C)cc2)n1	0.926	1	
CCCOc1ccc(-c2nc(-c3cccnc3)no2)cc1	0.945	1	
COc1ccccc1NC(=O)CSc1nnc(-c2ccccc2)o1	1.04	1	
COc1ccc(-c2noc(COc3ccc(Cl)c(C)c3)n2)cc1	1.02	1	
Clc1ccc(-c2nnc(SCc3ccccc3)o2)cc1	0.827	1	
Fc1ccc(OCc2nc(-c3ccc(Cl)cc3)no2)cc1	1.1	1	
CCOc1ccccc1-c1nnc(SCC(=O)Nc2nc(C)cs2)o1	0.993	1	
Brc1ccc(-c2noc(COc3ccccc3)n2)cc1		1	1

SMILES	proportion of mobile M. hapla J2 [1]	proportion of mobile D. dipsaci [2]	proportion of mobile C. elegans dauer larvae [3]
Cc1ccc(-c2nc(C3CCCCC3)no2)cc1		1	1
COc1cccc(NC(=O)CSc2nnc(-c3ccc(Br)cc3)o2)c1		1	1
c1cc(-c2noc(C34CC5CC(CC(C5)C3)C4)n2)ccn1		1	1
Cc1ccc(C)c(OCc2nc(-c3cccnc3)no2)c1		1	1
Cc1cccc(-c2noc(-c3ccccc3Cl)n2)c1		1	1
FC(F)(F)c1cccc(-c2noc(-c3ccc4c(c3)OCO4)n2)c1		1	1
Clc1ccc(-c2noc(COc3ccccc3Cl)n2)cc1		1	1
Cc1cccc(-c2noc(-c3ccc(F)cc3)n2)c1		1	1
COc1ccc(-c2noc(COc3ccc(Cl)cc3Cl)n2)cc1		1	1
CCOc1ccccc1-c1nc(-c2cccc(C)c2)no1		1	1
Cc1ccc(OCc2nc(-c3ccc(Cl)cc3)no2)cc1		1	1
CCOC(=O)c1sc(NC(=O)CSc2nnc(-c3ccc(Cl)cc3)o2)c(C#N)c1C		1	1
CCOc1nc(-c2ccccc2)ccc1-c1noc(-c2ccccc2F)n1		1	1
Clc1ccc(SCc2nc(-c3ccccn3)no2)cc1		1	0.5 (active)
c1ccc(-c2nnc(SCc3nc4ccccc4[nH]3)o2)cc1		1	1
COc1nc2ccc(C)cc2cc1-c1noc(-c2ccncc2)n1		1	1
Cc1cccc(OC(C)c2nc(-c3ccncc3)no2)c1 (configuration not stated)		1	0.85
O=C(Nc1ccccc1-c1nc(-c2ccncc2)no1)c1ccc(Cl)cc1		1	1
COc1cccc(-c2noc(COc3ccc4ccccc4c3)n2)c1		1	1
Cc1cccc(NC(=O)CSc2nnc(-c3ccncc3)o2)c1C		1	1
COc1ccc(-c2noc(COc3ccccc3C)n2)cc1		1	1
